Rows were chosen to be rich in hits. Some 2.3% of all compounds tested hit in one or more screens of this group.
Beta2AR agonist = agonists of human beta-2 adrenergic receptor inducing internalization. 0.43% of 340,000 active. Am2.2-beta2AR cells, FAP receptor internalization, flow cytometry. P07550. response, % (concentration not given with the values);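 active means response above a set limit, near 3 SD of response in nonfluorescent compounds, cut at about 42% in these data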
Target sequence (P07550 whole entry, looked up): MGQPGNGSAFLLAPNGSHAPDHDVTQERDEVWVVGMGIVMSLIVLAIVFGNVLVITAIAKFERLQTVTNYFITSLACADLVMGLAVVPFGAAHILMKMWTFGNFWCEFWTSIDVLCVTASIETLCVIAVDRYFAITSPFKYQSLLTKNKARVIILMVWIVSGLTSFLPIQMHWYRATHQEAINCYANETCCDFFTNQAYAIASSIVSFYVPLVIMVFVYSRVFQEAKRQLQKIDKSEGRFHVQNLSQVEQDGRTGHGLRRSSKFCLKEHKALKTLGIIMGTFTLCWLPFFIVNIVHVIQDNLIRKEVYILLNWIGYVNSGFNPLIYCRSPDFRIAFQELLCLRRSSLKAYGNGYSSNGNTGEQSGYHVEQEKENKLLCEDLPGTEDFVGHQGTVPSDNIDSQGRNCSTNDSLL
NTR1 agonist = agonists of human neurotensin receptor NTR1; P30989; NTR1-U2OS beta-arrestin-GFP spot imaging, agonist mode; activation, % at 20 µM; 0.17% of 330,000 active; AID 493036;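 active means activation at or above 40% of the spot to cytoplasm intensity ratio, with at least 20 cells analyzed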
m5-HT2A agonist = mouse HTR2A agonism via beta-arrestin recruitment; 0.66% of 360,000 active; CHO-K1 mHTR2A beta-arrestin complementation, luminescence; percent of 30 µM serotonin response; AID 624169; P35363; activation, % at 7.6 µM;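 active means activation above a run cutoff, the mean activation of all tested compounds plus 3 SD, cut at about 14% in these data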
ABHD5 PLIN5 PPI = ABHD5-PLIN5 protein interaction inhibition | Q00G26+Q8WTS1 | Split G. princeps luciferase complementation, luminescence, 4 h | inhibition, % at 4 µM | 0.78% of 360,000 active | AID 602281;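 active means inhibition above the mean inhibition across every tested compound plus 3 SD, cut at about 22% in these data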
Granule exo inh = blocks lytic granule exocytosis; inhibition, % at 10 µM; 0.66% of 360,000 active; TALL-104 LAMP-1 surface exposure, flow cytometry; cells stimulated with thapsigargin and PMA; AID 651702;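 active means inhibition above about 55%, limit read from the data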
ABHD5 PLIN5 conf = confirmation of human ABHD5-PLIN5 interaction inhibitors; shares compounds with ABHD5 PLIN5 PPI; biochemical ABHD5-PLIN5 interaction, luminescence; inhibition, % at 4 µM; 67% of 2,200 active; in the data active means inhibition above about 23%
HNF4 counter = counter-screen for ABHD5-PLIN5 inhibitors: HNF4 split-luciferase | inhibition, % at 4 µM | HNF4 dimerization, luminescence, biochemical | 77% of 2,200 active | shares compounds with ABHD5 PLIN5 PPI | AID 651674;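 active means mean inhibition across replicate wells exceeding the computed hit threshold, cut at about 13% in these data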;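 further: light from luciferase halves that rejoin when HNF4 fusion proteins dimerize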
Of the large screens only hits and unclear results are named; the others gave an inactive call (follow-up assays come after a bar, where shown).

CCSc1nnc(NC(=O)c2nc(S(=O)(=O)Cc3ccc(F)cc3)ncc2Cl)s1	ABHD5 PLIN5 PPI 24 | ABHD5 PLIN5 conf 80 | HNF4 counter 49
O=C(CCl)N(C/C=C/c1ccccc1)c1ccc2c(c1)OCCO2	ABHD5 PLIN5 PPI 25 | ABHD5 PLIN5 conf 24 | HNF4 counter 29
COc1ccccc1NC(=O)CSc1nnc(Cc2cccs2)n1C	none
COC(=O)CC1SC(=O)NC1=O (configuration not stated)	ABHD5 PLIN5 PPI 39.2 | ABHD5 PLIN5 conf inactive | HNF4 counter inactive
O=C(CN1C(=O)C2CC=CCC2C1=O)Nc1ccc(Br)cc1 (configuration not stated)	none
C=CCc1ccc(O)c(-c2ccc(O)c(CC=C)c2)c1	none
Cc1cc(N(CCO)CCO)ccc1N=Nc1cc(F)ccc1F	ABHD5 PLIN5 PPI 31 | ABHD5 PLIN5 conf 22 | HNF4 counter 17
NC(=O)C1=C[C@H](c2coc3ccccc3c2=O)C[C@H](OCCCCO)O1	ABHD5 PLIN5 PPI 23 | ABHD5 PLIN5 conf inactive | HNF4 counter inactive
O=C1CCN(Cc2ccc(O)cc2)CCN1[C@H](CO)c1ccccc1	ABHD5 PLIN5 PPI 47 | ABHD5 PLIN5 conf inactive | HNF4 counter 15
COc1ccc(C(=O)CCS(=O)(=O)c2ccc(C)cc2)cc1OC	none
COc1ccc(/C=C/C(=O)c2cc(F)ccc2OC(=O)c2ccc(OC)c(OC)c2)cc1OC	ABHD5 PLIN5 PPI 46 | ABHD5 PLIN5 conf 77 | HNF4 counter 52
Oc1cc(NCCN2CCOCC2)cc2cccnc12	ABHD5 PLIN5 PPI 51 | ABHD5 PLIN5 conf inactive | HNF4 counter inactive
CS(=O)(=O)c1ccc(C(=O)NCCN2C(=O)S/C(=C\c3cccnc3)C2=O)cc1[N+](=O)[O-]	ABHD5 PLIN5 PPI 56 | ABHD5 PLIN5 conf 67 | HNF4 counter 44
COc1cccc(N2[C@@H](CC(C)=O)c3ccc(/C=C/C(C)=O)cc3S2(=O)=O)c1	ABHD5 PLIN5 PPI 32 | ABHD5 PLIN5 conf 65 | HNF4 counter 57
C#CCn1c(=NC(=O)c2ccc(S(=O)(=O)N3CCc4ccccc4C3)cc2)sc2cc(S(N)(=O)=O)ccc21	none
Cc1cccc(CS(=O)(=O)c2ncc(Cl)c(C(=O)Nc3nnc(C(C)C)s3)n2)c1	ABHD5 PLIN5 PPI 52 | ABHD5 PLIN5 conf 90 | HNF4 counter 59
O=C(NC1CCCCC1)C(c1ccccc1)n1c(=O)c(-c2cc3ccccc3[nH]2)nc2ccccc21 (configuration not stated)	none (no result: Beta2AR agonist, NTR1 agonist)
O=C(Nc1ccccc1)c1ccc(-c2ccc(Br)cc2)o1	none
CSc1nc(=S)n(-c2ccc([N+](=O)[O-])cc2)c(C)c1C(C)=O	none
N#Cc1ccc(C(C(=O)NC2CCCCC2)n2c(=O)c(-c3ccco3)nc3ccccc32)cc1 (configuration not stated)	ABHD5 PLIN5 PPI 82 (no result: Beta2AR agonist, NTR1 agonist) | ABHD5 PLIN5 conf 84 | HNF4 counter 32
CC(=O)Nc1cccc(C(=O)/C=C/c2ccc(N(C)C)cc2)c1	none
CC(C)CC(NC(=O)OCc1ccccc1)C(=O)NC(Cc1ccccc1)C(=O)CCl (configuration not stated)	ABHD5 PLIN5 PPI 24.4 (no result: NTR1 agonist) | ABHD5 PLIN5 conf 88.3 | HNF4 counter 88.2
COc1cccc(/C=C/c2[nH]c(=O)[nH]c(=O)c2[N+](=O)[O-])c1O	ABHD5 PLIN5 PPI 32 | ABHD5 PLIN5 conf 78 | HNF4 counter 80
CCC(=O)Nc1ccc(/C=C(\C(C)=O)C(=O)c2ccccc2)cc1	ABHD5 PLIN5 PPI 28.1 | ABHD5 PLIN5 conf 44.0 | HNF4 counter 51.3
Cc1ccc(CC2(OCCN(C)C)CCC(C(C)(C)C)CC2)cc1 (configuration not stated)	ABHD5 PLIN5 PPI 26.4 (no result: NTR1 agonist) | ABHD5 PLIN5 conf 30.2 | HNF4 counter inactive
C#CCOCCOCCOCCNc1nc(N2CCN(C(=O)CCCCCCCCCCNC(=O)[C@H]([C@@H](C)CC)n3cc(CCCCN=C(N)N)nn3)CC2)nc(N2CCN(C(=O)CCCCCCCCCCNC(=O)[C@H]([C@@H](C)CC)n3cc(CCCCN=C(N)N)nn3)CC2)n1	none (no result: Beta2AR agonist, m5-HT2A agonist, ABHD5 PLIN5 PPI, Granule exo inh)
CN(C)CCCNC(NC(=O)c1cccs1)C(Cl)(Cl)Cl (configuration not stated)	none
CCCCN(C(=O)COC(=O)c1ccc(C=O)cc1)c1c(N)n(CCC)c(=O)[nH]c1=O	none
CN(C)CCCNC(=O)/C(=C\c1ccc(-c2ccc(Br)cc2)o1)NC(=O)c1ccccc1	ABHD5 PLIN5 PPI 24 | ABHD5 PLIN5 conf inactive | HNF4 counter inactive
COc1ccc(C(C(=O)NC(C)(C)C)n2c(=O)c(-c3ccco3)nc3ccccc32)cc1 (configuration not stated)	ABHD5 PLIN5 PPI 72.9 (no result: Beta2AR agonist, NTR1 agonist) | ABHD5 PLIN5 conf 62.7 | HNF4 counter 25.6
CCOC(=O)Nc1ccc(N2CCOCC2)c(S(=O)(=O)Nc2ccc(Cl)cc2)c1	none (no result: Beta2AR agonist)
O=C(C(Cl)Cl)N1c2ccccc2OCC1c1ccccc1 (configuration not stated)	none
COc1ccc(CNC(=O)CSCc2cccc(Cl)c2)cc1	ABHD5 PLIN5 PPI 67.5 | ABHD5 PLIN5 conf inactive | HNF4 counter inactive
CC(C)Cc1nnc(NC(=O)C2CCN(C(=O)c3ccc(F)cc3)CC2)s1	none
COC(=O)CSc1[nH]c2ccc(F)cc2c1[N+](=O)[O-]	ABHD5 PLIN5 PPI 25 | ABHD5 PLIN5 conf 44 | HNF4 counter 83
CCOCCCNC(=O)/C(C#N)=C/c1cc(OC)c(O)c([N+](=O)[O-])c1	none
CSc1nc(Sc2ccccc2)c2ccccc2n1	none
N#CCCN=C(NS(=O)(=O)c1ccccc1)c1ccccc1	none
N#Cc1cccc(NC(=O)c2cc(C3CCCCN3C(=O)CCCc3ccccc3)on2)c1 (configuration not stated)	none (no result: Beta2AR agonist, NTR1 agonist)
COC(=O)CNC(c1ccccc1)c1cc(Br)ccc1NC(=O)CNC(=O)OCc1ccccc1 (configuration not stated)	none
CC(C)SC1=NC(C)(C)C=C(/C=C/c2ccc(Cl)cc2Cl)N1	ABHD5 PLIN5 PPI 39 | ABHD5 PLIN5 conf 25 | HNF4 counter 31
CC(=O)Nc1ccc(S(=O)(=O)NNC(=O)c2cccc([N+](=O)[O-])c2)cc1	none

Assay outcomes from PubChem BioAssay.
